Several values for one entry are separate records, joined by “and”; a condition that tells them apart may be missing. Identical values can stand only once. The panel holds about 83,000 compounds, 20% with a hit somewhere; the sample as a whole holds those more often.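 Single-concentration screen, 48 h exposure, 96-well plates. Endpoint: percent growth. Below 10 = active.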 More than one record can exist for a structure, and the calls need not agree. Activity calls are given as the source filed them.

What all share (assay): NCI-60 one-dose screen, 48 h (100 = growth as untreated, 0 = no growth, -100 = all killed)
The test system of one test is HCT-15 colon. The conditions noted are these: 10 µM unless noted.
Another test has as its system HT29 colon. As to conditions: 10 µM unless noted.
In a further test the test system is SNB-75 CNS. As to conditions: 10 µM unless noted.
The test system of the next test is SNB-19 CNS. The conditions noted are these: 10 µM unless noted.
The test system of a further test is U251 CNS. The conditions noted are these: 10 µM unless noted.
A further test concerns PC-3 prostate. The conditions noted are these: 10 µM unless noted.
The subject of the next test is SK-MEL-5 melanoma. The conditions noted are these: 10 µM unless noted.
The subject of another test is SK-MEL-28 melanoma. As to conditions: 10 µM unless noted.
Another test relates to SK-MEL-2 melanoma. The conditions noted are these: 10 µM unless noted.
For another test, the system named is EKVX NSCLC. As to conditions: 10 µM.
Another test relates to SN12C renal. As to conditions: 10 µM unless noted.
A further test deals with TK-10 renal. The conditions noted are these: 10 µM unless noted.
The subject of the next test is CAKI-1 renal. As to conditions: 10 µM unless noted.
A further test concerns CCRF-CEM leukemia. As to conditions: 10 µM.
The subject of the next test is MOLT-4 leukemia. As to conditions: 10 µM unless noted.
In the next test the test system is UACC-62 melanoma. The conditions noted are these: 10 µM unless noted.
The next test concerns UO-31 renal. The conditions noted are these: 10 µM unless noted.
For a further test, the system named is ACHN renal. As to conditions: 10 µM unless noted.
The subject of the next test is A498 renal. The conditions noted are these: 10 µM unless noted.

For `C/C(=C\c1ccccc1)c1ccccn1`, the growth is 103% (inactive) with HCT-15 colon; 113% (inactive) in the test on HT29 colon; 89.1% (inactive) with SNB-75 CNS; 92.1% (inactive) in the test on SNB-19 CNS; 107% (inactive) in the test with U251 CNS; 98.7% (inactive) in the test on PC-3 prostate. The growth was 103% (inactive) in the test on SK-MEL-5 melanoma; 107% (inactive) in the test on SK-MEL-28 melanoma; 128% (inactive) in the test with SK-MEL-2 melanoma; 98.7% (inactive) in the test with EKVX NSCLC; 95.8% (inactive) in the test with SN12C renal; 162% (inactive) in the test on TK-10 renal. In addition, the growth in the test on CAKI-1 renal is 102% (inactive); in the test on CCRF-CEM leukemia it was 94.5% (inactive); in the test with MOLT-4 leukemia, 73.3% (inactive).
As for `O=CN1CCCCC1`, the growth with HCT-15 colon is 106% (inactive); in the test on HT29 colon, 108% (inactive); in the test on SNB-75 CNS, 94.3% (inactive); in the test on SNB-19 CNS, 107% (inactive); in the test on U251 CNS, 110% (inactive); in the test with PC-3 prostate it was 106% (inactive). Also, the growth with SK-MEL-5 melanoma is 100% (inactive); with SK-MEL-28 melanoma it was 110% (inactive); with SK-MEL-2 melanoma it was 125% (inactive); with EKVX NSCLC, 94.9% (inactive); in the test with SN12C renal, 104% (inactive); in the test with TK-10 renal, 125% (inactive). In addition, the growth with CAKI-1 renal was 96.9% (inactive); with CCRF-CEM leukemia, 115% (inactive); with MOLT-4 leukemia it was 121% (inactive).
As to `N#CC(C#N)N=Nc1ccc(Cl)cc1`, the growth is 15.1% (inactive) in the test with HCT-15 colon; 24.7% (inactive) in the test with HT29 colon; 72% (inactive) in the test on SNB-75 CNS; 94.2% (inactive) in the test on SNB-19 CNS; 88.7% (inactive) in the test on U251 CNS; 54.7% (inactive) in the test on PC-3 prostate. Moreover, the growth in the test on SK-MEL-5 melanoma was 79.6% (inactive); with SK-MEL-28 melanoma it was 42.2% (inactive); with SK-MEL-2 melanoma it was 77.3% (inactive); with SN12C renal it was 33.5% (inactive); in the test with TK-10 renal, 42.9% (inactive); in the test with CAKI-1 renal it was 4.49% (active). For the same molecule, the figures for the growth in the test with CCRF-CEM leukemia and with MOLT-4 leukemia were 28.6% (inactive) and 37.6% (inactive), respectively.
`NC1CCC(C(=O)O)CC1` (stereo unspecified): the growth is 106% (inactive) and 98.9% (inactive) in the test on HCT-15 colon; 101% (inactive) and 102% (inactive) in the test on HT29 colon; 85.8% (inactive) and 82% (inactive) in the test with SNB-75 CNS; 105% (inactive) and 110% (inactive) in the test on SNB-19 CNS; 103% (inactive) and 106% (inactive) in the test on U251 CNS; 93.3% (inactive) and 86.9% (inactive) in the test with PC-3 prostate. Further, the growth is 102% (inactive) and 103% (inactive) in the test with SK-MEL-5 melanoma; 97.7% (inactive) and 101% (inactive) in the test with UACC-62 melanoma; 103% (inactive) and 107% (inactive) with SK-MEL-28 melanoma; 104% (inactive) and 102% (inactive) with SK-MEL-2 melanoma; 97% (inactive) and 103% (inactive) with SN12C renal; 105% (inactive) and 87% (inactive) with UO-31 renal. Further, the growth is 97.7% (inactive) and 102% (inactive) in the test with TK-10 renal; 106% (inactive) and 105% (inactive) in the test on ACHN renal; 96.7% (inactive) and 90.7% (inactive) with CAKI-1 renal; 80.9% (inactive) and 79.5% (inactive) with CCRF-CEM leukemia; 107% (inactive) and 98% (inactive) with MOLT-4 leukemia.
`CC1=C/C(O)CC(=O)Cc2nc(co2)C(=O)N2CCC=C2C(=O)OC(C(C)C)C(C)/C=C\C(=O)NC/C=C\1` (stereo unspecified): the growth with HCT-15 colon was 90.1% (inactive); with HT29 colon, 76.7% (inactive); with SNB-75 CNS, 80.8% (inactive); in the test on SNB-19 CNS, 89.8% (inactive); in the test with U251 CNS, 92.9% (inactive); in the test on PC-3 prostate it was 71.5% (inactive). Also, the growth was 96.7% (inactive) in the test on SK-MEL-5 melanoma; 84.9% (inactive) in the test on UACC-62 melanoma; 32.6% (inactive) in the test with SK-MEL-28 melanoma; 21.8% (inactive) in the test with SK-MEL-2 melanoma; 87.9% (inactive) with SN12C renal; 127% (inactive) with TK-10 renal. Besides, the growth in the test on CAKI-1 renal is 81% (inactive); in the test with A498 renal, 90.9% (inactive); in the test with CCRF-CEM leukemia it was 37% (inactive); in the test with MOLT-4 leukemia, 77.4% (inactive).
As to `OCCN1CCCCCCC1`, the growth with HCT-15 colon is 91.4% (inactive); with HT29 colon it was 106% (inactive); in the test on SNB-75 CNS, 115% (inactive); in the test with SNB-19 CNS, 101% (inactive); in the test with PC-3 prostate it was 93.5% (inactive); with SK-MEL-5 melanoma, 102% (inactive). Moreover, the growth in the test with UACC-62 melanoma is 101% (inactive); in the test with SK-MEL-28 melanoma, 104% (inactive); with SK-MEL-2 melanoma it was 112% (inactive); in the test with SN12C renal, 93.7% (inactive); with TK-10 renal, 99.9% (inactive); with CAKI-1 renal it was 93.2% (inactive). For the same molecule, the growth with MOLT-4 leukemia was 106% (inactive).
As to `CC(=O)OC(C)C(=O)NCC(C)O` (stereo unspecified), the growth with HCT-15 colon is 100% (inactive); in the test with HT29 colon, 110% (inactive); in the test with SNB-75 CNS it was 93.2% (inactive); in the test on SNB-19 CNS, 110% (inactive); in the test on PC-3 prostate it was 96.6% (inactive); in the test with UACC-62 melanoma, 122% (inactive). For the same molecule, the growth is 105% (inactive) in the test on SK-MEL-28 melanoma; 110% (inactive) in the test on SK-MEL-2 melanoma; 106% (inactive) in the test with SN12C renal; 113% (inactive) with TK-10 renal; 108% (inactive) in the test with CAKI-1 renal; 98.9% (inactive) with CCRF-CEM leukemia. Also, the growth in the test with MOLT-4 leukemia is 98.1% (inactive).
In the case of `O=C1NC(N/N=C\C(O)C(O)C(O)CO)=N/C1=C/c1ccc(Cl)cc1` (stereo unspecified), the growth was 3.82% [100 µM] (active) and -100% [100 µM] (active) and 32.5% [100 µM] (inactive) with UACC-62 melanoma; 54.4% [100 µM] (inactive) and -100% [100 µM] (active) and 89.6% [100 µM] (inactive) in the test on TK-10 renal.
For the molecule `Cl`, the growth is 102% (inactive) in the test with HCT-15 colon; 106% (inactive) in the test on HT29 colon; 96.9% (inactive) in the test with SNB-75 CNS; 99.3% (inactive) in the test on SNB-19 CNS; 102% (inactive) with U251 CNS; 106% (inactive) in the test on PC-3 prostate. Besides, the growth with SK-MEL-5 melanoma was 105% (inactive); in the test on UACC-62 melanoma, 105% (inactive); in the test on SK-MEL-28 melanoma, 136% (inactive); in the test on SN12C renal, 104% (inactive); in the test with UO-31 renal, 87.1% (inactive); in the test with TK-10 renal it was 109% (inactive). The growth was 104% (inactive) in the test with ACHN renal, 95.6% (inactive) in the test with CAKI-1 renal, 106% (inactive) in the test with CCRF-CEM leukemia and 88.5% (inactive) with MOLT-4 leukemia.

The values above are taken from PubChem BioAssay (NCI).
